According to PubChem BioAssay AID1159506 (National Center for Advancing Translational Sciences (NCATS), 2015):
In all, about 59,000 sequences were measured (the read-out: median about -0.00055, lowest 2% from about -2 on). The sample as a whole holds a higher share of the lowest values than the screen did.

assay: Identification of proteins required for the processing of the EWS-FLI1 nascent transcript; settings: TC32 Ewing sarcoma NR0B1-luc vs CMV-luc (EWS-FLI1 target promoter against control promoter), 48 h; screened at 20 nM (by protocol);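 further: robust z of luciferase light less the median z of siRNAs with the same seed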
Outline: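 Three siRNAs per gene, each in a separate well at 20 nM, were transfected into TC32 cells bearing either reporter construct. Luminescence was measured two days on, and per-gene comparison relied on seed-corrected Z values.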

Sequence | seed-corrected z-score
UUCUAAUCUAGUGAUUAGC against LDB2 | 0.172
UGUUAAGUAGAAAAUAACC against CD83 | 0.552
UAUGCGUUUUGGAGAUUCC against PARP8 | -0.784
UAAGUAGGCACAACACUCA against DEXI | 0.701
ACAGUUAAGACACCACUCC against FXN | 1.1
UGAUUGGAAAGCUUGUUCU against ME3 | 0.0737
UCGAAGUUUACUGCGGUCC against HINFP | -2.19
UUCCUUAAGGUGUCCCUCC against HSPA12A | 0.369
UACUCGAAGAUCAUCUUGG against MYO6 | -0.142
UUCCAGUUGAGUGGUGUCC against SLA2 | -2.67
AAUAGGUGUAAGUCCGUGC against NR5A2 | -2.54
UAUCCAACUAUCUAAACUG against TMEM184C | -16.9
AAAUGUACAGGGAUCCAGG against ACCSL | -2.2
ACAGGGACAAUGUAGGAAG against PRSS47 | -2.17
AAACUAUACACGGUCGUCC against RFESD | -0.265
UUGAUCACCACUUCGGAGC against CHRM1 | -0.914
UCACGAAGAGUUGCAACUG against ALB | -3.99
UAACUGUUUAGCGAUGUCC against TBC1D1 | -2.09
GAUGUAGAAGCCAUAGUUC against NIPAL4 | 0.499
UUUCUGAUCAUCUUGGUCC against SAFB | -0.16
UAAGGAUAUUUGCUAAGGC against HMGCLL1 | -0.796
UGAAGGUUUGGAGCAAACU against RPL15P17 | 0.127

Sequence | seed-corrected z-score
UUUGGUGAUUUCAUAAUCC against PCDH18 | -0.027
UUAGUCUUCCCGGAUUGCC against ADAR | 0.696
UUUGGAGCAAGUAAUCCCU against ATP5SL | 0.0327
ACAGAUAUCACAGGUAACC against MCU | 0.266
AAUGGUGUCAGUUCCUCUG against ETFA | 0.854
UUUGGUUUGGAAAAGGUAC against KMT5A | 0.072
UCUCCUCCUCGAAAAGUGC against SLC12A7 | 0.16
AUUGCUCUGAAGUGAAUUC against LMO4 | -0.726
UGACCGAUGACAGGUAUCU against MRGPRX3 | -0.02
ACAUCAACCACUACAGUGC against PCDHB7 | -0.314
UGUAGUAUAUGAUCGACCU against LOC728613 | -11.7
UGAAAGCGCAGAUCUGUCU against HIST1H3G | -0.148
UUCCCAUUGAUACUCAUGG against LECT1 | -0.035
UUUGGGCUUAGCGGCUUUG against HIST1H1B | -2.05
UUUAUCAUUAGGGCUAGGG against DHRS4L1 | 0.864
AUAUGUUCGACUAUCAUGG against KATNBL1 | -3.24
UCAUUGUCUUCUAUCAAUC against FYN | -0.739
UAAUGUACAUCUCUCGUCC against CNGA1 | -2.2
UGGAGUAAGAGCUAUACGC against CYTIP | -0.125
ACAUAUAUAAGAAUAUCGG against ARL3 | -0.177
UAGUGGAUAUAUCUCGGCC against YLPM1 | 0.196
UGUAUAGUCAUGAUAAUGU against LOC643784 | -0.459

Sequence | seed-corrected z-score
UGUUUUACAAGCAAUGUCC against TEX19 | -2.08
AAUUCGAUUAGAGAGUGUC against SENP5 | 0.00396
UUCUGCACUCGAGUAAAGG against MAD2L1 | 0.536
UGUUUGACCAUUCCGUAUC against VRK1 | 0.29
UGUAAUUAUACCAAUGUAG against EEF1B2P5 | -2.11
AAUAGUUAUUUUGUUGAGC against C6orf52 | -0.622
AGUGAAUCGAGAGCAAUGG against ELP5 | 0.672
UCAUAAGUGACAAGGCUGC against DCTN2 | -0.548
UUUCGUGUUGCCGUAUUUC against GEMIN5 | 0.131
UAGCGAAUCUGUAAGCUGC against MLLT10 | -0.471
AUCUAUCUGACCCAAAUCC against HNRNPH1 | -2.26
ACACUGUAAAGCUCGGUGC against LARP1 | 0.106
UGAGUUUCGAGAGCACAGU against MID1IP1 | -3.02
UAAAAUAUCAAGCGAAUCA against LOC399886 | 0.0836
ACAGCGUACAGCAAACACG against TMEM54 | -12
ACAGAUAUAACACUCAUCG against ANO10 | -0.322
UCCAUAUCCCAUGACAUGC against SLC17A6 | -0.139
UCCUCUGCGAAGUUCUUGG against PANX2 | -2.24
UGUUUAUUAGAAGUGACUC against FOLR2 | -0.238
AAAAUGAGAACGUAAAGUC against VN1R5 | -0.139
UUGAACUCAGCGAUCAUCU against TNNC2 | -0.279
UUAGGGUCAGGAGCAGACA against CYP2F1 | -0.167

Sequence | seed-corrected z-score
UUCCAGGUCACCAACCACC against IFITM5 | -0.607
UUCAUUAUCAUCUAGGUGG against ACTR5 | -0.49
UUCUAAGAAAGCGAGCUGC against EID2B | -0.614
ACAGCACCUAGCAUGAUUG against HIGD1B | 1.03
UUUCUUAUCACCAUCAAAC against PGD | 0.244
UAUGCUCUCUGAUCGAAUG against ATG16L1 | 0.136
UAUAUGUCCGGGCGUGUUC against MAPK11 | 0.187
AAACUCAUCACUCCAGUAC against PARP12 | 0.00618
UACUCUUCCAACGACAGGC against UQCC2 | 0.919
AAUGCUCUCAGUUGAGAUG against C19orf44 | -0.0313
UCGGUAUUCGAUGUGGUCC against CD177 | 1.39
UAACAGCGAAUUCCAAGGC against ZBTB12 | -2.07
UUGCUUAUUCUCUCUCACG against CAAP1 | -3.02
UUCGGGUUGUUCUUUUUCC against TCHP | 0.00716
UACAGCUCCGAAAAACUCC against SIPA1 | -1.18
UUUCGGUACGUGUAGUAGC against STRA6 | 0.803
UUUCGCUAAGCUGCUCUUC against AQP9 | -0.131
UAAUUGUCAUUACUAAGUG against SLC17A6 | -0.508
UUUGUGAUAGACUUCUUUC against CFAP126 | 1.14
